Potency and outcome data for 32 molecules are collected here from PubChem BioAssay (NCATS).

Values without a mark were called inactive. Records with an inconclusive call do not appear. Calls of active or inactive are those of the source. Calls follow the shape of the dose curve; as a rule, active = well fitted curve in the direction sought with a large enough effect; inconclusive = small, poorly fitted or top-dose-only effect, or another doubt; inactive = no such curve, though single readings can be large; an effect the other way counts as inactive or inconclusive.

Experiment [1] in a line: qHTS to identify inhibitors of the type 1 interferon - major histocompatibility complex class I in skeletal muscle: primary screen against the NCATS Pharmaceutical Collection (AID 1347407).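 Also: luminescence of HiBiT knocked into endogenous HLA-B as interferon-induced MHC class I level.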 Also: potency is read from the fitted curve at half-maximal effect. In a few lines:
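Luminescence from HiBiT-tagged endogenous HLA-B*08:01 served as the read-out of IFN-beta-induced MHC class I in CRISPR-engineered C25cl48 myoblasts. Cells received 4 ng/ml IFN-beta plus compound (high final 46 uM, […]) for 24 h.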
On the technique in general: qHTS replaces the single test concentration by a dilution series.

Experiment [2] in a line: qHTS to identify inhibitors of the type 1 interferon - major histocompatibility complex class I in skeletal muscle: primary screen against the NCATS Mechanism Interrogation Plate v5.0 (MIPE) Libary (AID 1347411). Also: nearly all actives have a fitted effect of over 65% in size. Also: potency is read from the fitted curve at half-maximal effect. In a few lines:
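Immortalized human myoblasts (C25cl48) with HiBit knocked into endogenous HLA-B*08:01 were stimulated with 4 ng/ml IFN-beta and given compounds in 11-point 1:3 titration from 46 uM. After 24 h at 37 C, lytic HiBiT luminescence was read.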

The target in experiment [3] is Protein phosphatase 1D (Homo sapiens) (UniProt O15297). The experiment in a line: RapidFire Mass Spectrometry qHTS Assay for Modulators of WT P53-Induced Phosphatase 1 (WIP1) (AID 1347424).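 Also: amount of dephosphorylated VEPPL-S-QETFS peptide product formed by WIP1; series mostly up to about 63 µM.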 In a few lines: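 10 nM WIP1 + cpd, 1 h RT; + 2 uM VEPPL-pS-QETFS, 5 min RT; stop 0.5% formic acid; labelled product standard 1 uM; RapidFire MS. Buffer 50 mM Tris pH 7.5, 30 mM MgCl2, 1 mM TCEP.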

Experiment [4] has the same target. The experiment in a line: Rhodamine-PBP qHTS Assay for Modulators of WT P53-Induced Phosphatase 1 (WIP1) (AID 1347425). A digest of the protocol: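 5 nM WIP1 + 10 uM Rh-PBP, 50 mM Tris pH 7.5, 30 mM MgCl2, 1 mM TCEP, 0.1 mM EGTA, BSA; cpds pinned, 1 hr RT; + 10 uM phosphopeptide; fluorescence 1-min reads x 11 min; delta = f1 - f0.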
Experiment [5] in a line: Primary qHTS for inhibitors of La Crosse Virus (LACV) - induced cell death in SH-SY5Y cells (AID 1508616). Also: potency is read from the fitted curve at half-maximal effect. A digest of the protocol:
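SH-SY5Y cells (6000/well) plated 24 h, then given compounds by pin transfer and LACV at 0.01 MOI for 6 days at 37C. Viability measured by ATPLite luminescence, normalized to infected DMSO and uninfected DMSO.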

Experiment [6] in a line: HepG2 cells viability qHTS for Zika virus inhibitors (AID 1347168). Also: potency is read from the fitted curve at half-maximal effect. A digest of the protocol:
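Compounds were tested in concentration series on cells grown in DMEM containing 4% FBS. After 24 to 48 hours, cellular ATP was measured by luminescence with CellTiter Glo.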

Experiment [7] is described as follows: qHTS to identify inhibitors of the type 1 interferon - major histocompatibility complex class I in skeletal muscle: primary screen against the NCATS LOPAC collection (AID 1347405).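 Also: lytic HiBiT luminescence reporting HLA-B protein level.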 In a few lines:
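CRISPR-engineered immortalized human myoblasts (C25cl48) with HiBiT fused to endogenous HLA-B*08:01, stimulated with 4 ng/ml IFN-beta. LOPAC compounds tested as a 7-point 1:4.3 titration (top 46 uM final), 24 h at 37 C; lytic HiBiT luminescence read.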

A short description of experiment [8]: qHTS for inhibitors of adenylyl cyclases using a fission yeast platform: a pilot screen against the NCATS LOPAC library (AID 1347410). A digest of the protocol:
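Fission yeast qHTS: CHP2027 cells (AC9-GNAS-PDE4D2, fbp1-GFP), 5x10^6 cells/mL working density, EMM + His/Lys/Ura; LOPAC at up to 57 µM final; 18 h dark, 30C; GFP by laser cytometry. DPI positive control, DMSO vehicle.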

The nature of experiment [9]: Validation qHTS assay for inhibitors of Activation Induced Cytidine Deaminase (AID): UDG Counterscreen signal (AID 1347427). In a few lines: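 Counterscreen read of UDG activity (2 U/mL, 4/3x) in the FRET deamination format with AID (1 uM, 4/3x), DJC20/DJC23 substrates (250 nM, 4x), 4 h at room temperature. NaOH stop, fluorescence at 560 ex/665 em.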
Experiment [10] addresses Calcium and integrin-binding protein 1 (Homo sapiens) (UniProt Q99828). The experiment in a line: Validation qHTS for Identification of Calcium Integrin Binding protein 1 (CIB1) Competitor (AID 1508618). In a few lines: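 Displacement of FITC-alphaIIb peptide (100 nM) from CIB1-GST (1 uM) is monitored by polarization in quantitative HTS format; buffer carries 5 mM CaCl2 and 125 mM NaCl at pH 7.4, incubations are at room temperature.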

For experiment [11] the target is unchanged. Kind of experiment: Primary qHTS for Identification of Calcium Integrin Binding Protein 1 (CIB1) Competitor (AID 1508620).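 Also: GST tagged CIB1 binding a fluorescein labelled alphaIIb integrin peptide tracer; top concentration of the series differs between compounds.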 A digest of the protocol:
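CIB1-GST (1 uM final) and compound incubated 15 min at room temperature before adding FITC-alphaIIb peptide tracer (100 nM final). Competition for binding read by fluorescence polarization (ex 480, em 540) after another 15 min at room temperature.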

The nature of experiment [12]: Tertiary RLuc qRT-PCR qHTS assay for Zika virus inhibitors (AID 1347169). Also: top concentration of the series differs between compounds; nearly all actives have a fitted effect of over 55% in size. In a few lines:
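Vero, 1,000 cells/well, o/n 37 C; cpd pinned in DMSO; ZIKV-RLuc Cambodian, MOI 1-2, 48-72 h 37 C; live-cell RLuc substrate, lum read at 1-1.5 h.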
In general terms: Real-time PCR tracks product formation cycle by cycle.

Sequence of Calcium and integrin-binding protein 1 (Homo sapiens) (Q99828 whole entry, looked up): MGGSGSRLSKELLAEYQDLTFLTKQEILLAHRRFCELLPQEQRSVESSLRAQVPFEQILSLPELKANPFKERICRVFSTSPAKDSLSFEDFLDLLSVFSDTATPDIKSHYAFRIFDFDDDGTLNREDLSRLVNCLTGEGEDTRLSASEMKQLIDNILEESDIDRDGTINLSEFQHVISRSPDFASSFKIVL
Sequence of Protein phosphatase 1D (Homo sapiens) (O15297 whole entry, looked up): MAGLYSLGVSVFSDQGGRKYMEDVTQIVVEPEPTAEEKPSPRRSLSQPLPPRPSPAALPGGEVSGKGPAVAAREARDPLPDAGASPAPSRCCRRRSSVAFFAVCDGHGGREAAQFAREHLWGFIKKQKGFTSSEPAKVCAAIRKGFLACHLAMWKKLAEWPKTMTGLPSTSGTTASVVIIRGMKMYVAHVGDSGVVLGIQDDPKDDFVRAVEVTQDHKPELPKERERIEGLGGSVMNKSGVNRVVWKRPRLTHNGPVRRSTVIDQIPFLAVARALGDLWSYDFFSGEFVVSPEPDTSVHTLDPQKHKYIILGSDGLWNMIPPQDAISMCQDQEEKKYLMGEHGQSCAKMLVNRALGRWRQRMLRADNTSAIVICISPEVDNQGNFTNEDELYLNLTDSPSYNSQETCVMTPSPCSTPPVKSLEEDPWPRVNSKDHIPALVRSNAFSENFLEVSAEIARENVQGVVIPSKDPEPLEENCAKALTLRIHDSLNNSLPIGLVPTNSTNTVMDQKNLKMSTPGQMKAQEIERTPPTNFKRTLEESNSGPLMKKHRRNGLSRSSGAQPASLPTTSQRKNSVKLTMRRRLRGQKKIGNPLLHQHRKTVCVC

In the case of `C[C@@H]1CN(c2c(F)c(N)c3c(=O)c(C(=O)O)cn(C4CC4)c3c2F)C[C@H](C)N1`, the Potency entry in [1], in experiment [2] and in experiment [5] was “inactive” throughout. Also, the outcome in experiment [3] and in [4] was inactive.
For the molecule `OCc1ccc(-c2nn(Cc3ccccc3)c3ccccc23)o1`, the Potency in experiment [6] was 11.7 µM (active). For the same molecule, the molecule was called inactive in experiment [7], in [8], in [9], in [10] and in [11]. Also, the Potency result in [2] and in experiment [5] was “inactive” throughout.
In the case of `COC(c1ccccc1)(c1ccccc1)[C@H](Oc1nc(C)cc(C)n1)C(=O)O`, the Potency result in [1], in [2] and in experiment [5] was “inactive” each time. Further, the call in [3] and in experiment [4] was inactive.
Regarding `CCCN[C@H]1CCc2nc(N)sc2C1`, the Potency entry in [1], in experiment [2] and in [5] was “inactive” in each case. Further, the molecule was called inactive in [3], in [4] and in experiment [11].
With `O=C(O)c1cc(=O)[nH]c(=O)[nH]1`, the Potency result in experiment [1], in [2] and in experiment [5] was “inactive” in each case. Further, the outcome in experiment [3] and in [4] was inactive.
For the molecule `CC(C)C[C@H](NC(=O)[C@H](CCc1ccccc1)NC(=O)CN1CCOCC1)C(=O)N[C@@H](Cc1ccccc1)C(=O)N[C@@H](CC(C)C)C(=O)[C@@]1(C)CO1`, the Potency is 0.0938 µM (active) in experiment [1], 0.0262 µM (active) in [2] and 0.355 µM (active) in [5]. In addition, the molecule was called inactive in experiment [3], in experiment [4] and in [11].
With `CC(C)Cn1cnc2c(N)nc3ccccc3c21`, the Potency result in experiment [1], in [2] and in experiment [5] was “inactive” each time. Further, the molecule was classed as inactive in experiment [3] and in experiment [4].
Consider `CC(N)C12CC3CC(CC(C3)C1)C2` (stereo not drawn), for which the Potency result in experiment [1], in experiment [2] and in [5] was “inactive” in each case. For the same molecule, the outcome in experiment [3] and in [4] was inactive.
With `Cn1nnc2c(C(N)=O)ncn2c1=O`, the Potency entry in experiment [1], in experiment [2] and in [5] was “inactive” each time. The outcome in experiment [3] and in [4] was inactive.
For the molecule `CCC(C)(C)c1ccc(CC(C)CN2C[C@@H](C)O[C@@H](C)C2)cc1` (stereo partly drawn), the Potency entry in experiment [1], in experiment [2] and in [5] was “inactive” in each case. The call in [3], in [4] and in [11] was inactive.
Consider `Cn1c(=O)c2c(ncn2CC(O)CO)n(C)c1=O` (stereo not drawn), for which the Potency entry in experiment [1], in experiment [2] and in [5] was “inactive” in each case. Further, the outcome in experiment [3], in experiment [4] and in experiment [11] was inactive.
On to `COc1ncnc(NS(=O)(=O)c2ccc(N)cc2)c1OC`, for which the Potency result in [1], in [2] and in experiment [5] was “inactive” each time. For the same molecule, the molecule was classed as inactive in [3], in [4] and in [11].
Turning to `CNNCc1ccc(C(=O)NC(C)C)cc1`, the Potency entry in [1], in experiment [2] and in experiment [5] was “inactive” throughout. For the same molecule, the molecule was classed as inactive in experiment [3] and in [4].
For the molecule `C#CCN[C@@H]1CCc2ccccc21`, the Potency result in experiment [1], in [2] and in experiment [5] was “inactive” throughout. In addition, the result in experiment [3], in experiment [4] and in experiment [11] was inactive.
Regarding `CN(C)CCc1c[nH]c2ccc(CS(=O)(=O)N3CCCC3)cc12`, the Potency result in experiment [1], in experiment [2] and in experiment [5] was “inactive” each time. Besides, the result in experiment [3] and in experiment [4] was inactive.
With `NC(=O)c1cccc(N)c1`, the call in experiment [7], in [8], in experiment [9] and in [10] was inactive. The Potency entry in experiment [2] and in experiment [5] was “inactive” each time.
In the case of `O=C(O)c1cn(C2CC2)c2cc(N3CCNCC3)c(F)cc2c1=O`, the Potency result in experiment [6], in experiment [12] and in experiment [5] was “inactive” each time. The result in experiment [3] and in experiment [4] was inactive.
Consider `CCOC(=O)c1ccc(OC(=O)CCCCCN=C(N)N)cc1`, for which the Potency entry in experiment [1], in experiment [2] and in experiment [5] was “inactive” each time. Moreover, the call in [3] and in [4] was inactive.
As to `CC(C)(C#N)c1cc(Cn2cncn2)cc(C(C)(C)C#N)c1`, the Potency entry in [1], in [2] and in experiment [5] was “inactive” each time. Moreover, the result in [3] and in experiment [4] was inactive.
Turning to `CCCc1cc(C(N)=S)ccn1`, the Potency result in experiment [1], in experiment [2] and in experiment [5] was “inactive” each time. For the same molecule, the result in experiment [3], in [4] and in experiment [11] was inactive.
Turning to `CCCCOc1ccc(CC(=O)NO)cc1`, the Potency entry in [1], in [2] and in [5] was “inactive” each time. Besides, the result in [3], in experiment [4] and in [11] was inactive.
As for `O=C(O)CSCC(=O)NC1CCSC1=O` (stereo not drawn), the Potency entry in [1], in [2] and in experiment [5] was “inactive” throughout. For the same molecule, the result in experiment [3], in experiment [4] and in experiment [11] was inactive.
For the molecule `CCC(=O)O[C@]1(C(=O)CCl)[C@@H](C)C[C@H]2[C@@H]3CCC4=CC(=O)C=C[C@]4(C)[C@@]3(F)[C@@H](O)C[C@@]21C`, the Potency result in [1], in experiment [2] and in experiment [5] was “inactive” in each case. Moreover, the molecule was classed as inactive in experiment [3], in experiment [4] and in experiment [11].
As to `Cc1oc(=O)oc1CN1CCN(c2cc3c(cc2F)c(=O)c(C(=O)O)c2n3C(C)S2)CC1` (stereo not drawn), the Potency result in experiment [1], in experiment [2] and in experiment [5] was “inactive” throughout. Moreover, the call in experiment [3], in experiment [4] and in [11] was inactive.
As for `C[C@@H](NCCCc1cccc(C(F)(F)F)c1)c1cccc2ccccc12`, the Potency in [1] was 26.4 µM (active). In addition, the molecule was called inactive in experiment [3] and in experiment [4]. Further, the Potency entry in experiment [5] was “inactive”.
With `O=S(=O)(O)CCS`, the Potency entry in experiment [1], in experiment [2] and in [5] was “inactive” each time. For the same molecule, the result in experiment [3], in experiment [4] and in experiment [11] was inactive.
`OC(Cn1cncn1)(Cn1cncn1)c1ccc(F)cc1F`: the Potency result in experiment [1], in [2] and in experiment [5] was “inactive” in each case. The outcome in experiment [3], in [4] and in experiment [11] was inactive.
`CC(=O)Oc1ccccc1C(=O)Nc1ncc([N+](=O)[O-])s1`: the Potency entry in experiment [1] and in experiment [5] was “inactive” each time. Besides, in experiment [2], the Potency is 23.4 µM (active).
As for `NNC(=O)c1ccncc1`, the Potency result in experiment [1], in [2] and in experiment [5] was “inactive” each time. Besides, the molecule was classed as inactive in experiment [3], in experiment [4] and in experiment [11].
Consider `Cc1ccnc2c1NC(=O)c1cccnc1N2C1CC1`, for which the Potency result in [1] and in experiment [5] was “inactive” each time. The molecule was classed as inactive in experiment [3] and in experiment [4].
Take `CC(C)OC(=O)OCOP(=O)(CO[C@H](C)Cn1cnc2c(N)ncnc21)OCOC(=O)OC(C)C`: the Potency entry in experiment [1] and in [5] was “inactive” in each case. In addition, the outcome in experiment [3] and in experiment [4] was inactive.
Turning to `C[C@@H](CN1CC(=O)NC(=O)C1)N1CC(=O)NC(=O)C1`, the Potency result in [1] and in experiment [2] was “inactive” throughout. The outcome in [3], in [4] and in [11] was inactive.
